About 83,000 compounds went through this panel and 20% of them were active in at least one assay; those are over-represented in the sample as a whole.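 96-well plates, one dose, 48 hours. Percent growth reported; active if below 10.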 Unmarked numbers belong to inactive results. Activity calls are given as the source filed them.
How the values were obtained:
Experiment in all cases: NCI-60 one-dose screen, 48 h (100 = growth as untreated, 0 = no growth, -100 = all killed)
Conditions in all cases: 10 µM
SN12C renal = test system: SN12C renal
UO-31 renal = test system: UO-31 renal
TK-10 renal = test system: TK-10 renal
ACHN renal = test system: ACHN renal
CAKI-1 renal = test system: CAKI-1 renal
A498 renal = test system: A498 renal
CCRF-CEM leukemia = test system: CCRF-CEM leukemia
MOLT-4 leukemia = test system: MOLT-4 leukemia
SR leukemia = test system: SR leukemia
RPMI-8226 leukemia = test system: RPMI-8226 leukemia
OVCAR-8 ovarian = test system: OVCAR-8 ovarian
OVCAR-4 ovarian = test system: OVCAR-4 ovarian
SK-OV-3 ovarian = test system: SK-OV-3 ovarian
IGROV1 ovarian = test system: IGROV1 ovarian
OVCAR-3 ovarian = test system: OVCAR-3 ovarian
HS 578T breast = test system: HS 578T breast
NCI/ADR-RES ovarian = test system: NCI/ADR-RES ovarian
T-47D breast = test system: T-47D breast
OVCAR-5 ovarian = test system: OVCAR-5 ovarian

Row | SMILES | growth (SN12C renal) | growth (UO-31 renal) | growth (TK-10 renal) | growth (ACHN renal) | growth (CAKI-1 renal) | growth (A498 renal) | growth (CCRF-CEM leukemia) | growth (MOLT-4 leukemia) | growth (SR leukemia) | growth (RPMI-8226 leukemia) | growth (OVCAR-8 ovarian) | growth (OVCAR-4 ovarian) | growth (SK-OV-3 ovarian) | growth (IGROV1 ovarian) | growth (OVCAR-3 ovarian) | growth (HS 578T breast) | growth (NCI/ADR-RES ovarian) | growth (T-47D breast) | growth (OVCAR-5 ovarian)
1 | O=C(C[P+](c1ccccc1)(c1ccccc1)c1ccccc1)C[P+](c1ccccc1)(c1ccccc1)c1ccccc1 | -45.9% (active) | -98.2% (active) | -94.1% (active) | -99.4% (active) | -96.1% (active) | -93.8% (active) | -24% (active) | -28.9% (active) | -19.6% (active) | -40.6% (active) | -42.1% (active) | -55.8% (active) | -3.83% (active) | -69.3% (active) | -92.9% (active) | -5.42% (active) | 1.56% (active) | -45.2% (active) | –
2 | Nc1nc(N)c(NC(=O)CNc2ccc(C(=O)O)cc2)c(N)n1 | 97.1% | 94.1% | 108% | 115% | 91.5% | 101% | – | 107% | – | 98% | 105% | 104% | 107% | 118% | 118% | 103% | 123% | 94.6% | 108%
3 | Clc1ccc(Nc2ccnc(NCCCNc3ccnc4cc(Cl)ccc34)n2)cc1 | -51.6% (active) | -46.2% (active) | -82.9% (active) | -93.9% (active) | -71.5% (active) | -4.52% (active) | – | -31.5% (active) | -55.5% (active) | -62.1% (active) | -49% (active) | 6.79% (active) | -32% (active) | -6.05% (active) | -19% (active) | -56.7% (active) | 4.05% (active) | -63.7% (active) | 18.3%
4 | Cc1cc(=O)n2nnc3c4ccccc4ccc3n12 | 37.2% | 46.8% | 74.1% | 78.1% | 67.8% | 108% | 23.4% | – | 9.54% (active) | 8.01% (active) | 27.3% | 49.3% | 53.6% | 61.8% | 40.4% | 104% | 68.4% | 47.6% | 88.5%
5 | O=C1NC(=O)N(Cc2ccccc2)CC1Br (stereo unspecified) | 56.3% | 77.6% | 86.3% | 70.5% | – | 129% | 13% | 57.7% | 19.7% | – | 61.9% | 77.7% | 87% | 56.9% | 92.9% | 114% | 56.6% | 57% | 85.3%
6 | CC/C(C)=C(\C)C(=O)O | 111% | 78.4% | 105% | 116% | 95.5% | 110% | – | 101% | 107% | 107% | 103% | 118% | 91.9% | 104% | 105% | 100% | 108% | 100% | 112%
7 | CCCCCCCC(C)NCCO (stereo unspecified) | 112% | 80.8% | 105% | 117% | 97.1% | 104% | – | 99.6% | 108% | 107% | 98.7% | 118% | 93.6% | 103% | 101% | 99.4% | 111% | 100% | –
8 | CS(=O)(=O)Nc1ccc(Nc2c3ccccc3nc3cc(N)ccc23)cc1 | 5.31% (active) | 28.6% | 62.3% | 24.9% | 19.9% | 57.1% | – | 5.41% (active) | 8.53% (active) | 21.6% | 24.8% | 43.2% | 32% | 37.5% | 15.3% | – | 96.5% | -14.5% (active) | 56.6%
9 | CCOC(=O)N1C/C(=C/c2ccc(F)cc2)C(=O)/C(=C/c2ccc(F)cc2)C1 | -43.8% (active) | -55.6% (active) | 2.65% (active) | -28% (active) | -16% (active) | – | -1.18% (active) | 2.2% (active) | -19.9% (active) | -29% (active) | 9.76% (active) | 9.8% (active) | 12.7% | -34.1% (active) | -29.2% (active) | -10.5% (active) | 9.49% (active) | 30.5% | 24.2%
10 | COc1cc(-c2cc(/C=C3\C(=O)Nc4ccc(Cl)cc43)[nH]n2)cc(OC)c1OC | 7% (active) | 9.62% (active) | 27.5% | 23.9% | 17.5% | 41.1% | – | -4.3% (active) | 20.4% | -18.3% (active) | 7.57% (active) | 17% | 82.5% | -10.2% (active) | 34.2% | 6.98% (active) | 11.4% | 24.8% | 68.4%
11 | O=C(Nc1cccc(-n2cc(-c3ccncc3)c(-c3ccc(O)c(Cl)c3)n2)c1)c1ccc(Cl)c(Cl)c1 | 70.9% | 36.3% | 104% | 49% | 13% | 74.6% | – | 45.8% | 15.1% | 18.1% | 35.7% | 67% | 80.9% | 60.7% | 81.7% | 53.8% | 49.6% | 36% | 109%
12 | COc1ccccc1CNCCCN1C(=O)c2ccc3c4c(ccc(c24)C1=O)C(=O)N(CCCN)C3=O | -89% (active) | -20.8% (active) | -3.35% (active) | 2.62% (active) | 31.3% | -0.046% (active) | -10.4% (active) | – | 5.24% (active) | -13.6% (active) | -24.2% (active) | -67.1% (active) | 27.3% | -52.7% (active) | -27.8% (active) | -13% (active) | 59.4% | -42.6% (active) | -29.7% (active)
13 | Nc1c(C(=O)Nc2cccc(F)c2)sc2nc3c(cc12)C(=O)CCC3 | 37.4% | 56.1% | 85.5% | 53.6% | 28% | -12.1% (active) | – | 66.3% | 16.1% | 43.1% | 63.9% | 57.8% | 25.6% | 44.1% | -3.4% (active) | 29.3% | 13.3% | 42.6% | 38.2%
14 | COc1cc(Nc2ccnc(NCCNc3ccnc4cc(Cl)ccc34)n2)cc(OC)c1 | 52% | 37% | 48.3% | 30.7% | 40.8% | 39.9% | – | 15.3% | – | -42.7% (active) | 45.4% | 42.4% | 75.1% | 23.6% | 56.8% | 63.7% | 67.9% | – | 43.9%
15 | CN(C)c1ccc(/C=C/C=N/NC(=O)c2cc(O)c(O)c(O)c2)cc1 | 105% | 65.9% | 101% | 76.8% | 93.4% | 88.1% | – | 48% | 32.9% | 99.9% | 89.3% | 67.8% | 99.3% | 100% | 90.9% | 100% | 102% | 25.3% | 102%
16 | CCOC(=O)N1C=CC2C=CC1C1C=CC=CC2N1C(=O)OCC (stereo unspecified) | 99.3% | 83.4% | 111% | 101% | 84.5% | 89.7% | – | 95.5% | – | 89.5% | 96.5% | 97.8% | 97% | 97.8% | 100% | 87.5% | 95.3% | 98.9% | 95%
17 | COc1cc(Nc2ncnc(Nc3ccc4c(n3)NC(=O)C(C)(C)O4)n2)cc(OC)c1OC | 18.9% | -6.15% (active) | -36.4% (active) | 14.6% | -10.2% (active) | -75.1% (active) | – | 33.9% | 9.18% (active) | 20.6% | 24.1% | 39.8% | -19.6% (active) | -46.1% (active) | 35.9% | -20.4% (active) | 34.2% | 34.5% | –
18 | O=C(O)c1ccc(P(=O)(O)O)c([N+](=O)[O-])c1 | 101% | 86% | 108% | 103% | 94.7% | 93.9% | – | 111% | 87.7% | 102% | 98% | 104% | 107% | 119% | 111% | 104% | 108% | 104% | 107%

Source: PubChem BioAssay (NCI)
